Screens from PubChem.
An excerpt weighted towards active compounds, which were near 3.2% of everything screened.
LMP1 NFkB inh = inhibitors of Epstein-Barr LMP1-induced NF-kappaB reporter; 350,000 compounds, 0.69% hits; LMP1-induced NF-kappaB luciferase reporter cells, luminescence; inhibition, % at 12.5 µM; AID 504558; in the data active means inhibition above about 41%;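 further: 0% = neutral control wells and 100% = reference inhibitor control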
PAX8 inh HTS = PAX8 transcriptional activity inhibition. inhibition, % at 12.6 µM. RMG-I TPO-luciferase reporter, SteadyGlo, 24 h. 360,000 compounds, 1.2% hits. AID 652154;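 active means mean replicate inhibition at least 60% with every replicate also reaching 60%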;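 further: luciferase light reporting Pax8 driven TPO promoter activity; plate controls were median of neutral control wells for no effect and mitoxantrone controls for full effect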
TROY signal inh = inhibitors of TROY-dependent NF-kB signaling | 360,000 compounds, 0.98% hits | AID 1347056 | inhibition, % at 10 µM | Q293 LMP1-TROYcd NF-kB luciferase reporter, 4 h;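 active means compounds whose plate-normalised and pattern-corrected inhibition of the luciferase reporter signal at the single screening dose is 50% or more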
TWEAK-Fn14 inh = inhibitors of TWEAK-Fn14 interaction signaling. TWEAK-stimulated Fn14 reporter cells, luciferase luminescence, 8 h. inhibition, % at 10 µM. 360,000 compounds, 2% hits. AID 1159606; in the data active means inhibition above about 50%
LGR2 antag = blocks bursicon-induced cAMP signaling via Drosophila LGR2 | AID 720647 | 380,000 compounds, 0.35% hits | HEK293 LGR2, CRE-luciferase, bursicon-stimulated, 4 h | inhibition, % at 9.99 µM;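 active means drop in luminescence signal, shown as inhibition above about 50% in the replicate tests, limit read from the data, passing the limit was not always enough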;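 further: agonist challenge used bursicon conditioned medium at about half maximal strength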
EWS-Fli block = EWS/Fli transcriptional activity inhibition; A673 NR0B1-luciferase reporter, viability-normalised; inhibition, % at 12.6 µM; 350,000 compounds, 0.67% hits;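 active means mean inhibition of at least 50% after viability correction, with every replicate also passing that limit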;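 further: firefly luciferase signal divided by Alamar Blue viability fluorescence both relative to DMSO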
Active calls of the source: *; ? = inconclusive; nt = no result given.

SMILES | LMP1 NFkB inh | PAX8 inh HTS | TROY signal inh | TWEAK-Fn14 inh | LGR2 antag | EWS-Fli block
C[C@H]1CN([C@@H](C)CO)C(=O)c2cccc(NC(=O)Nc3ccc(F)cc3)c2O[C@H]1CN(C)C(=O)Nc1ccc(C(F)(F)F)cc1 | nt | 80* | nt | nt | 7 | 7
C[C@H]1CN([C@@H](C)CO)C(=O)Cc2cc(NC(=O)Nc3ccccc3)ccc2O[C@H]1CN(C)Cc1ccc(Oc2ccccc2)cc1 | nt | 10 | nt | nt | -3 | 3
COCC(=O)N1CCCCN2[C@H](C1)[C@H](c1ccc(-c3cccc(C)c3)cc1)[C@@H]2CO | nt | 16 | nt | nt | 6 | -1
CC(C)COCc1ccc(O)c2ncccc12 | 8 | 72* | -18 | 6 | 23 | 20
CN1c2ccc(-c3cccc(F)c3)cc2[C@@H]2[C@@H](CCN2C(=O)c2ccncc2)[C@H]1CO | nt | -5 | nt | nt | 2 | -1
CCN(CC)c1ccc(/C=N\NC(N)=O)cc1 | 0 | -16 | -25 | 2 | -13 | 12
CCCN(C)C[C@H]1OCCCC[C@@H](C)Oc2ccc(NC(=O)CCC(F)(F)F)cc2C(=O)N([C@H](C)CO)C[C@@H]1C | nt | -2 | nt | nt | -33 | -2
O=C(c1ccncc1)N1CC(=O)N2[C@H](C1)[C@@H](c1ccc(-c3ccccc3)cc1)[C@@H]2CO | nt | -12 | nt | nt | -13 | 54*
COc1cccc(-c2ccc3ncnc(NCc4cccnc4)c3c2)c1 | 19 | -17 | 45 | 74* | 12 | 11
NS(=O)(=O)c1cccc(NC(=O)CSc2nn(-c3ccccc3)c(=S)s2)c1 | 6 | -19 | 9 | 34 | 10 | nt
O=C1N/C(=C/c2ccc(N3CCOCC3)o2)C(=O)N1c1ccccc1 | 2 | -5 | 20 | 53* | -5 | nt
CCNc1nc(NCC)n2c(SCC(=O)Nc3cccc(Cl)c3)nnc2n1 | -2 | nt | -14 | -10 | nt | nt
COc1ccccc1-c1cnc2c(c1)C(=O)N([C@@H](C)CO)C[C@H](C)[C@H](CN(C)Cc1ccc(C(=O)O)cc1)O2 | nt | nt | nt | nt | 14 | -1
COc1cc(C2C3=C(COC3=O)OC(C)(C)Oc3cc4c(cc32)OCO4)cc(OC)c1OC (stereo not drawn) | 1 | 93* | 17 | -5 | -17 | 54*
O=C1C=CCCN1C(=O)/C=C/c1cccc(Br)c1 | nt | 11 | nt | nt | nt | 64*
Cc1ccc2oc(C(=O)N3CCN(c4cccc(C)n4)CC3)c(C)c2c1 | -15 | -14 | -33 | 69* | -14 | -38
O=[N+]([O-])c1cccc(-c2nc(-c3cccs3)c(-c3cccs3)[nH]2)c1 | 3 | 58 | 19 | 58* | nt | nt
O=C(C[C@H]1C[C@H]2c3cc(NC(=O)C4CCC4)ccc3O[C@H]2[C@@H](CO)O1)NC1CCCCC1 | nt | -1 | nt | nt | -10 | -7
CCCN1[C@@H]2c3ccc(-c4ccc(F)cc4)c(=O)n3C[C@H]1[C@H](CO)[C@H]2C(=O)NCCc1cn(C)cn1 | nt | -4 | nt | nt | -9 | -2
c1ccc(-c2cn3nc4c(nc3n2)CCCC4)cc1 | 64* | nt | 6 | -1 | 68* | nt
COc1cccc(/C=N/NC(=O)CSCC(=O)Nc2ccccc2)c1O | 47* | nt | -8 | -16 | 11 | 8
COc1ccc(/C=N/NC(=O)c2[nH]c3ccc(Br)cc3c2-c2ccccc2)c(C(=O)O)c1OC | -5 | 2 | 9 | 10 | 16 | 7
Cc1c(Br)c(=O)oc2c(C)c(O)ccc12 | 3 | -7 | 54* | 46 | 5 | nt
O=C(OCc1cc2ccccc2[nH]c1=O)c1cccs1 | 7 | -7 | 43 | 57* | -14 | 8
C[C@@H]1CCCCO[C@@H](CN(C)CC2CCCCC2)[C@@H](C)CN([C@@H](C)CO)C(=O)c2cc(NC(=O)Nc3ccc(C(F)(F)F)cc3)ccc2O1 | nt | 100* | nt | nt | nt | 65*
SMILES | LMP1 NFkB inh | PAX8 inh HTS | TROY signal inh | TWEAK-Fn14 inh | LGR2 antag | EWS-Fli block
S=C(NN=C1C2CC3CC(C2)CC1C3)Nc1ccccc1 | 65* | nt | 75* | 94* | nt | nt
CCC(=O)N(CC)C[C@H]1[C@H](c2ccc(-c3ccccc3)cc2)[C@@H](CO)N1C(C)=O | nt | 4 | nt | nt | -1 | -8
C[C@H](CO)N1C[C@H](C)[C@H](CN(C)Cc2ccccc2)Oc2c(NC(=O)C3CCOCC3)cccc2C1=O | nt | -11 | nt | nt | -8 | 0
COc1ccc(NC(=O)CN2C(=O)NC(C)(c3ccc(C)cc3)C2=O)c([N+](=O)[O-])c1 (stereo not drawn) | 51* | 7 | 0 | 5 | 10 | 11
CCN(CC(=O)NCc1ccc(F)cc1)CC(=O)Nc1cc(S(=O)(=O)N(C)C)ccc1C | 44* | -3 | -8 | 6 | -3 | 8
Cc1cccnc1Nc1nc(-c2ccccn2)cs1 | 51* | nt | -29 | 101* | nt | nt
O=CNc1cc(-c2cccc(F)c2)cn2c(-c3ccc(F)c(Cl)c3)cnc12 | nt | 38 | 9 | -1 | -14 | 7
C=CCOC(=O)[C@H]1[C@@H]2C(=O)O[C@@H](c3ccccc3)[C@@H](c3ccccc3)N2[C@@H](c2ccc(OCCOC(=O)[C@@H]3C[C@@H]4C(=O)N[C@@H](CC(C)C)C(=O)N4[C@@H]3c3cccc(OCCO)c3)cc2)[C@]12C(=O)Nc1ccccc12 | nt | 3 | nt | nt | nt | -2
COc1cc(C(C)=O)ccc1OCC(=O)NC(=O)Nc1ccc(C)cc1C | 3 | -2 | 10 | -8 | 15 | -2
Cc1ccc(/C=C/C(=O)c2ccccc2O)cc1 | 3 | -156 | -63 | 1 | -54 | -91
CCN(CC)c1ccc(/C=C(/C#N)c2nc3ccccc3[nH]2)c(OC(C)C)c1 | 5 | nt | 69* | 76* | nt | nt
COc1cc([N+](=O)[O-])cc(/C=N/NC(=O)c2ccc(C)nc2)c1O | 3 | 3 | -8 | 10 | -12 | nt
CCOc1cc(/C=N/NC(=O)COc2ccc(Cl)cc2)ccc1OS(=O)(=O)c1ccccc1 | -1 | nt | 27 | 54* | nt | nt
COc1ccc2c3c(n(C)c2c1)[C@H](CO)N(Cc1cccnc1)CC31CN(Cc2cccnc2)C1 | nt | nt | nt | nt | 3 | 0
COc1ccc(OCC(O)Cn2c(=N)n(Cc3ccccc3)c3ccccc32)cc1 (stereo not drawn) | -2 | 6 | 12 | 23 | nt | nt
C=C(C(=O)c1ccccc1)C(CC(=O)c1ccccc1)c1ccccc1 (stereo not drawn) | 69* | 102* | 11 | 71* | ? | nt
CCOc1cc(CNc2ccc3c(c2)CCC3)ccc1O | -18 | -6 | 50* | 49 | nt | nt
O=C(Nc1nccs1)c1sc2cc(Cl)ccc2c1Cl | -3 | nt | -105 | 102* | nt | nt
Cc1ccc(C(C)C)c(OCC(=O)c2c(O)c3ccccc3oc2=O)c1 | 10 | nt | 51* | 15 | nt | nt
COc1ccc(N=C2S/C(=C\c3ccc(OC(C)C(=O)O)c(OC)c3)C(=O)N2CCc2c[nH]c3ccccc23)cc1 (stereo not drawn) | 0 | 21 | 54* | 39 | 13 | 9
CC(=O)Nc1cccc(-c2csc(Nc3ccccn3)n2)c1 | -34 | nt | 2 | 58* | nt | nt
